Results from the supplement of paper PMC5499739.
In all, about 16,000 sequences were measured (“Z-score”: median about -0.37, highest 2% from about 3.2 on). Shown is part of a subset that was picked to be rich in the highest values.

test system: RBM10 RRM1-ZnF (GST-tagged construct); assay: RNAcompete 7-mer binding Z-score; higher = stronger binding preference
Method: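 RNAcompete: 20 pmol GST-tagged RBM10 RNA-binding constructs were incubated with a designed RNA pool of about 241,000 sequences up to 41 nt (1.5 nmol) on glutathione beads for 30 min at 4 °C and washed. Bound RNAs were identified by microarray hybridisation. Each RNA 7-mer is scored by a one-sided Z-score of its enrichment, computed over probes that contain the 7-mer within longer pool sequences.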

| Sequence | RNAcompete 7-mer binding Z-score |
| --- | --- |
| CCUCAUC | -0.737 |
| GUUCUGU | -0.431 |
| AUAAGGA | 2.08 |
| CAGUGAG | 0.706 |
| CGUAGGU | 0.949 |
| GAAUCGG | 1.41 |
| UGAGAGG | 1.94 |
| UACAAGA | -0.295 |
| CUGGGUU | 1.53 |
| AUGGUGA | 2.6 |
| GAUGGGC | 2.15 |
| GGCGUGC | 0.738 |
| CAAGGGG | 2.79 |
| CUUGGGG | 1.44 |
| CAGAGGU | 1.25 |
| AAGGGUC | 1.72 |
| UGACUCG | -0.487 |
| GGCUUAA | -0.0122 |
| GAGGACC | 0.235 |
| CGGGUCU | 0.339 |
| GAAGGAU | 3.32 |
| AGCGGGU | 3.07 |
| GGGAGGG | 4.74 |

| Sequence | RNAcompete 7-mer binding Z-score |
| --- | --- |
| CAGGGUC | 1.09 |
| AGAGGGG | 2.11 |
| UGGGGCA | 3.56 |
| GGGGGAC | 2.25 |
| UAGGGUG | 4.81 |
| CGGGAAG | 2.18 |
| UCUGGGA | 0.508 |
| CAAGGAG | 2.17 |
| UGGCGUA | 0.316 |
| GGGUGUA | 3.43 |
| UUGGGAA | 2.12 |
| AAAGGUA | 3.05 |
| UGGGUUU | 2.64 |
| AGGGAGU | 2.96 |
| CGUUACU | -0.558 |
| UGAGGAG | 1.86 |
| GAAGGAG | 4.72 |
| AUGACGG | 1.39 |
| UGCGGGC | 1.13 |
| GAGGUGC | 1.81 |
| CUUACCC | -0.792 |
| UUGAGGC | 0.115 |
| UGGCGGU | 1.49 |

| Sequence | RNAcompete 7-mer binding Z-score |
| --- | --- |
| CAUCUCA | -0.798 |
| GAUAUGG | 3.3 |
| CAAUGAA | -0.496 |
| GUUAUUC | -0.513 |
| CGGGGUA | 3.2 |
| CCCCGAC | -0.0772 |
| UGAGGGU | 3.48 |
| CUUUAUG | -0.763 |
| ACGAGGC | 0.319 |
| GAUUGGC | 0.953 |
| AUGGGUU | 2.89 |
| AGAAGUA | 0.173 |
| CGGGUGG | 3.64 |
| CAAAGGG | 2.23 |
| ACUCGGG | 0.667 |
| ACGGGAU | 2.02 |
| GUGAGGC | 1.53 |
| AACAGAA | -0.0447 |
| CAUCACC | -0.795 |
| GGAGCGG | 4.52 |
| GGAGGGG | 4.57 |
| UCAUCUG | -0.844 |
| UGUUGAG | 0.716 |

| Sequence | RNAcompete 7-mer binding Z-score |
| --- | --- |
| UUGUUUG | 0.0138 |
| UAAGGAU | 1.42 |
| AAAGGAA | 3.32 |
| AAGGGCG | 3 |
| CCCAAUG | -0.662 |
| CGUGCGG | 1.09 |
| GGUGGCA | 2.02 |
| CUGGGAA | 1.47 |
| AAACCCC | -0.597 |
| AGGUGGG | 3.76 |
| GCCAGUA | -0.288 |
| UUGCACU | -0.639 |
| GAGUGGC | 1.53 |
| ACCACCA | -0.503 |
| UUACUAC | -0.707 |
| AGAAGAG | 1.64 |
| UCCUUUG | -0.876 |
| ACGUGGG | 2.43 |
| AGUCACG | 0.0138 |
| GUAGGGC | 2.49 |
| UGCUAGA | -0.233 |
| UUAGGGA | 2.03 |
| UGGGGCG | 2.54 |

| Sequence | RNAcompete 7-mer binding Z-score |
| --- | --- |
| CGGGAUG | 2.48 |
| UGAAAGG | 3.05 |
| AGGGGGU | 3.09 |
| UGAGGGC | 2.27 |
| GAGUGUA | 0.972 |
| CGGUAAG | 1.26 |
| AUCCGGU | -0.227 |
| CGGAAAA | 0.654 |
| GCGCAAA | -0.181 |
| AAGGGGU | 4.48 |
| CACGCAA | -0.464 |
| GAUGGAA | 3.36 |
| UAGGGUU | 3.33 |
| UUUUAAC | -0.818 |
| AGGUAGC | 0.803 |
| AUAGGGU | 3.61 |
| ACAGGGU | 2.94 |
| GAUGGGU | 3.53 |
| UAGGAAA | 1.47 |
| GGUGGUC | 2.06 |
| ACGGGUA | 2.05 |
| GCAUUUG | -0.477 |
| CGGUGGG | 3.2 |

| Sequence | RNAcompete 7-mer binding Z-score |
| --- | --- |
| AGAGUGG | 2.81 |
| UGUGGGG | 3.96 |
| AGGAGGA | 2.25 |
| GGCGGGU | 2.9 |
| UAUCGAU | -0.513 |
| CGGAGCG | 1.23 |
| UGUGGGU | 3.46 |
| UUUCGAA | -0.678 |
| UGGUGAA | 1.71 |
| UACGGAA | 0.699 |
| GGGGUAC | 2.57 |
| UAAAUAG | -0.0674 |
| GAGGGCA | 2.12 |
| CAGCAAG | -0.0804 |
| GCAUUCA | -0.396 |
| CAGGGUU | 2.15 |
| GGGGGAA | 3.15 |
| GGGGUGG | 4.71 |
| CUAUCGG | -0.5 |
| UAAGGGU | 3.44 |
| GUAGGGU | 4.46 |
| AAGUGGG | 3.73 |
| GUGGGUU | 3.11 |

| Sequence | RNAcompete 7-mer binding Z-score |
| --- | --- |
| GAUGGUA | 2.28 |
| GGACAGG | 3.3 |
| GUAUCUC | -0.594 |
| AUGGGAC | 2.09 |
| GGUAGUG | 2.47 |
| ACUUAUG | -0.655 |
| GGAUUGU | 1.22 |
| CGGAUGU | 1.04 |
| AUGGGAG | 3.64 |
| AAAAGCG | 0.378 |
| CAUAGGG | 1.51 |
| GAUAGUC | -0.279 |
| UCGACGA | -0.327 |
| UGGGUGU | 3.53 |
| UAAUGCA | -0.386 |
| CAUAAGA | -0.513 |
| UACGUGU | -0.318 |
| AGAUGGA | 2.97 |
| GGGAUGU | 3.21 |
| ACGCCGC | -0.633 |
| AUGGGCG | 2.86 |
| GGGCGGA | 2.86 |
| AAGGGGC | 3.13 |

| Sequence | RNAcompete 7-mer binding Z-score |
| --- | --- |
| CUGGGGU | 2.18 |
| CGGGAGG | 3.02 |
| CUACUGA | -0.659 |
| UGAGGGA | 4.02 |
| AGAUAGU | 0.0853 |
| CAGGUUG | 2.04 |
| GAGGGAU | 3.16 |
| GCUCCCA | -0.574 |
| GGGUAGA | 3.74 |
| GGGUGGA | 4.53 |
| AUAGCCU | -0.724 |
| CCGGGGG | 1.54 |
| AGGGUUC | 0.985 |
| GGAGCGC | 1.27 |
| AAAAAGG | 2 |
| GAGCGAG | 3.42 |
| CCUUAUA | -0.87 |
| ACUCUCG | -0.785 |
| CCUCGCU | -0.681 |
| UAUAGGC | 0.196 |
| UGACAGG | 2.13 |
| UAGGGAG | 3.25 |
